# MITF TRPM1 inh: inhibitors of MITF-driven TRPM1 promoter in melanoma cells; AID 488899; inhibition, % at 12.5 µM; 330,000 compounds, 0.83% hits; SK-MEL-5 TRPM1 promoter luciferase, 24 h;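 active means mean inhibition across replicates of 60% or more, whatever share of single replicates reaches that level; inconclusive means some that reach 60%, reason not given; inactive means mean inhibition across replicates below 60%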
# Shn3 inh set2: inhibitors of Schnurri-3 3'UTR reporter in osteoblasts; AID 588674; inhibition, % at 12.5 µM; 360,000 compounds, 0.52% hits; Clone20 osteoblast Shn3 3'UTR firefly luciferase, 24 h;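 active means mean inhibition of at least 75% with every replicate also reaching 75%; inconclusive means mean inhibition at least 75% but some replicate below; inactive means mean inhibition below 75%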;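 further: 0% = median of neutral control wells and 100% = pilot-screen positive control compound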
# Peg3 promoter: reduces Peg3 promoter-driven luciferase expression in HeLa; HeLa PEG-Prom luciferase reporter, luminescence, overnight; 360,000 compounds, 1.7% hits; inhibition, % at 20 µM; AID 588405;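 active means inhibition of at least 50% at 20 µM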
# CF NFkB inh: blocks PAF-induced NF-kB reporter in cystic fibrosis cells; inhibition, % at 5 µM; AID 588850; 360,000 compounds, 0.86% hits; KKLEB NF-kB-GFP reporter, GFP fluorescence overnight;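 active means at least 50% inhibition at 5 µM, scaled per plate between neutral and stimulator controls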;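 further: PAF is a Pseudomonas aeruginosa culture filtrate used as stimulus; plate controls were PAF-stimulated DMSO wells for no effect and unstimulated DMSO wells for full effect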
# KKLEB cytotox: counter-screen for CF NF-kB inhibitors: cytotoxicity; KKLEB CF airway cells viability, ATPlite luminescence, overnight; active compounds read low; cells stimulated with P. aeruginosa culture filtrate; activity change (cytotoxicity), % at 5 µM; 360,000 compounds, 0.36% hits; AID 602141;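 active means corrected activity change at or below -50% at 5 µM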
# LMP1 NFkB inh: reduces LMP1-driven NF-kappaB luciferase signal | LMP1-induced NF-kappaB luciferase reporter cells, luminescence | inhibition, % at 12.5 µM | 350,000 compounds, 0.69% hits; in the data active means inhibition above about 41%; inconclusive means no clear call, values can overlap the other calls;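 further: 0% = neutral control wells and 100% = reference inhibitor control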
# The depositor's hits bear a star; ? = inconclusive; . = no result shown. Only some compounds are listed: those with a hit (about 2.9% of all), similar ones and a draw of the others.
SMILES,MITF TRPM1 inh,Shn3 inh set2,Peg3 promoter,CF NFkB inh,KKLEB cytotox,LMP1 NFkB inh
COC(=O)CCCn1c(C)cc(C(=O)CCl)c1C,14.0,6.6,51.3*,23.0,21.4,-3.7
O=C1C(=Cc2ccc(F)cc2)Cc2ccccc21,.,-18.7,-106.0,-31.7,-13.7,.
CC(Oc1ccc(F)cc1)C(=O)Nc1nc(-c2ccccn2)cs1 (stereo not drawn),65.3*,62.3,55.4*,2.9,11.5,14.2
Clc1ccc(C2=C3CCCCn4c(-c5ccccc5)c[n+](c43)C2)cc1,-1.1,8.4,17.2,-12.3,8.3,5.3
C(=Cc1cccnc1)c1ccncc1,-16.1,-17.2,0.9,33.5,3.2,5.9
CC1CC(C)CN(c2ncnc3c2cnn3-c2ccc(Cl)cc2)C1 (stereo not drawn),-19.6,-14.1,-289.3,-2.5,18.4,-54.8
CCOC(=O)c1c(C)n(C)c2ccc(OC)c(NC(=O)CN3CCSCC3)c12,2.7,19.1,76.6*,-5.4,7.3,-1.1
COc1ccccc1C(=O)NNC(=S)NC(=O)c1sc2ccccc2c1Cl,37.7,5.5,13.8,47.6,-56.5*,21.1
CCCOc1ccccc1C1CC(=O)Nc2cc3c(cc21)OCCO3 (stereo not drawn),36.8,87.3*,7.1,33.2,0.8,4.3
C[C@H]1CN([C@@H](C)CO)C(=O)CCCn2cc(nn2)CO[C@@H]1CN(C)C(=O)Nc1ccccc1F,.,-9.0,-3.2,-21.6,23.2,3.4
C[C@@H]1ON(C)[C@H]2C[C@H]3c4[nH]c5ccc(-c6ccc7c(c6)OCO7)cc5c4CCN3C(=O)[C@@H]12,.,-9.5,30.6,15.0,-12.4,-0.3
Cc1onc(-c2ccccc2Cl)c1C(=O)N1CCC(Cc2ccccc2)CC1,13.8,88.9*,20.9,26.0,-17.1,18.8
CCOC(=O)C(C(=O)OCC)c1cc(Br)c2noc3c2c1C(=O)c1ccccc1-3,95.1*,98.6*,112.8*,74.9*,-38.2,9.9
Cc1ccnc(NC(=O)CCC2COc3ccccc3O2)c1 (stereo not drawn),-5.9,-11.2,-86.3,42.2,-4.8,-17.2
COc1ccc(CNC(=O)c2c(C)oc3c2C(=O)c2ccccc2C3=O)cc1,104.0*,76.2,102.1*,89.9*,-82.0*,13.1
N#C/C(=C\C=C\c1ccccc1[N+](=O)[O-])c1nc(-c2ccc3c(c2)OCO3)cs1,8.0,-16.2,17.8,-6.9,-54.5*,1.4
COc1ccc(NC(=O)Nc2nc(C(N)Cc3ccc(C(F)(F)F)cc3)cs2)cc1 (stereo not drawn),.,34.4,97.6*,27.6,-16.8,.
Cc1ccc(-n2nnc(-c3nccs3)n2)cc1,55.0,-4.4,48.4,-1.7,-52.3*,57.8*
O=C(Nc1ccccn1)NC1CCS(=O)(=O)C1 (stereo not drawn),6.2,19.4,9.1,0.9,1.3,-2.0
CCN(CC)Cc1ccc(NC(=O)c2sc3cc(Cl)ccc3c2Cl)cc1,3.3,-3.4,105.3*,1.7,-3.0,-12.9
CC1=C(C(=O)N2CCCCCC2)CC(CC(=O)NCc2ccco2)C(=O)N1Cc1ccccc1 (stereo not drawn),.,-4.4,3.9,-3.0,2.9,.
Cc1cc(N2CCOCC2)ccc1/C=C\[N+](=O)[O-],58.8,38.5,101.8*,54.3*,-10.2,-7.8
COc1ccccc1C(CCNCc1ccccc1)c1ccc(OC(C)C)cc1 (stereo not drawn),12.0,42.9,100.5*,4.1,-3.0,-5.3
CCN(CC)Cc1c(O)ccc2c1O/C(=C\C=C\c1ccccc1)C2=O,81.4*,94.9*,81.5*,21.7,4.3,-82.9
CCCNc1nc(=S)n(-c2ccccc2)c(C)c1C(C)=O,-3.8,-14.7,-10.7,-2.2,-14.0,-15.4
Cn1c(=O)c(C(=O)NNC(=O)c2ccccc2F)c(O)c2ccccc21,4.3,3.7,17.1,3.7,-3.1,-11.5
O=C(c1ccc(F)cc1)C(CN1CCOCC1)c1ccccc1 (stereo not drawn),90.3*,94.4*,104.6*,90.4*,-68.3*,26.5
CN(C)CCCNC(=O)/C(=C/c1ccc(-c2ccc([N+](=O)[O-])cc2)o1)NC(=O)c1ccccc1,-8.9,-6.8,-14.8,-13.5,-5.3,4.7
CCOc1ccc(S(=O)(=O)N2CCC(C(=O)Nc3ccccc3N3CCCC3)CC2)cc1,.,5.7,4.9,-37.8,-0.1,-9.4
CC1(C(=O)NCc2cccnc2)Cc2c(-c3cccc(C(F)(F)F)c3)ccnc2O1 (stereo not drawn),.,9.9,24.3,22.6,1.6,.

# Screens as filed in PubChem.
